This is an account of results in PubChem BioAssay (NCI).

What all share (assay): NCI-60 one-dose screen, 48 h (100 = growth as untreated, 0 = no growth, -100 = all killed)
Conditions in all cases: 10 µM

Experiment [1] deals with DU-145 prostate.
Experiment [2] concerns K-562 leukemia.
Experiment [3] deals with MDA-MB-231 breast.
Experiment [4] relates to RXF 393 renal.
Experiment [5] relates to SF-268 CNS.
The test system of experiment [6] is SF-295 CNS.
Experiment [7] concerns SF-539 CNS.
In experiment [8] the test system is UACC-257 melanoma.
For experiment [9], the system named is M14 melanoma.
The test system of experiment [10] is HCT-15 colon.
In experiment [11] the test system is HT29 colon.
The test system of experiment [12] is SNB-75 CNS.
Experiment [13] has as its system SNB-19 CNS.
Experiment [14] deals with U251 CNS.
Experiment [15] concerns PC-3 prostate.
Experiment [16] relates to SK-MEL-5 melanoma.
Experiment [17] deals with UACC-62 melanoma.
The subject of experiment [18] is LOX IMVI melanoma.
The subject of experiment [19] is SK-MEL-28 melanoma.

SMILES strings stand for the structures. This is part of a sample that, as a whole, favours compounds with a hit. Of some 83,000 tested, about 20% had one in any assay.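 Step 1: grow cells in 96-well plates. Step 2: add test compound at a single concentration. Step 3: incubate 48 h. Step 4: record percent growth.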 Unmarked numbers belong to inactive results. Activity calls are given as the source filed them. How the source made its calls: active means growth percent below 10; inactive means the rest.

In the case of `Nc1c(C(=O)Nc2ccccc2F)sc2nc3c(cc12)C(=O)CCC3`, the growth is 8.4% (active) in [1]; 26.3% in experiment [2]; 48.9% in [3]; 9.63% (active) in experiment [4]; 54.9% in [5]; 3.17% (active) in experiment [6]. Also, the growth was 10.5% in experiment [7]; 66.9% in experiment [8]; 19.2% in experiment [9]; 40.2% in experiment [10]; 12.2% in experiment [11]; 13.7% in experiment [12]. Also, the growth in experiment [13] is 41.1%; in experiment [14], 31.6%; in [15], 23.4%; in experiment [16] it was 17.9%; in experiment [17], 23.7%; in experiment [18] it was 54.2%. For the same compound, the growth in [19] is 64.1%.
Regarding `O=C(N/N=C/c1ccccc1O)c1ccccc1`, the growth in experiment [1] was 32.4%; in experiment [2], 15.8%; in [3] it was 32.5%; in experiment [4], 41.2%; in experiment [5], 30%; in experiment [6], 26%. Besides, the growth in experiment [7] was 27.9%; in experiment [8] it was -8.71% (active); in experiment [9], 26.5%; in experiment [10] it was 23.9%; in experiment [11], 45.5%; in [12], 56.6%. The growth in [13] is 56%; in experiment [14] it was 27.6%; in experiment [15], 37.8%; in experiment [16], 13.3%; in experiment [17], 13.8%; in [18], 5.3% (active). For the same compound, in [19], the growth was 73.5%.
Consider `CC1(C)CC(OCCCC[P+](c2ccccc2)(c2ccccc2)c2ccccc2)CC(C)(C)N1O`, for which the growth in experiment [1] is 5.39% (active); in experiment [2], -53.4% (active); in experiment [3] it was -25.7% (active); in experiment [4] it was -38.1% (active); in [5], 3.46% (active); in experiment [6], -56% (active). Also, the growth in [7] was 12%; in [8], -40.6% (active); in [9], 8.8% (active); in experiment [10], 9.52% (active); in [11] it was 10.6%; in [12] it was -3.17% (active). The growth in experiment [13] was 3.91% (active); in [14], 8.32% (active); in [15], -45.6% (active); in [16], -98.4% (active); in experiment [17] it was -35.9% (active); in experiment [18], -74.2% (active). In experiment [19], the growth is -55.8% (active).
With `Cc1cc(C#Cc2ccccc2)ccc1-n1c(/C=C/c2cc(O)ccc2O)nc2ccccc2c1=O`, the growth in [1] is 2.27% (active); in experiment [2] it was 7.36% (active); in [3], -24.2% (active); in experiment [4], -27.9% (active); in experiment [5], 5.15% (active); in [6] it was -14.6% (active). Further, the growth is -20.9% (active) in experiment [7]; 20% in experiment [8]; -3.57% (active) in [9]; -33.6% (active) in experiment [10]; 11.8% in experiment [11]; 16.2% in experiment [12]. Also, the growth in experiment [13] was 26.6%; in [14] it was 5.85% (active); in experiment [15], 3.46% (active); in [16] it was -84.5% (active); in experiment [17], -55.6% (active); in [18], -80.6% (active). The growth in [19] is -45.3% (active).
Consider `NC(=O)C12C(=O)NC(=O)C1(C(=O)O)C21CCCC1` (configuration not stated), for which the growth in [1] is 133%; in [2], 108%; in experiment [3], 98.9%; in [4], 122%; in [5], 114%; in experiment [6], 110%. Also, the growth in experiment [7] is 113%; in experiment [8] it was 103%; in [9], 105%; in [10], 107%; in [11] it was 110%; in experiment [12], 84.2%. Moreover, the growth in experiment [13] is 99.3%; in [14] it was 102%; in [15], 99%; in [16] it was 106%; in experiment [17], 101%; in [18] it was 102%. Also, in experiment [19], the growth was 109%.
With `O=CNc1c(Cl)cc2c(c1Cl)Cc1cc([N+](=O)[O-])ccc1-2`, the growth in experiment [1] is 79.1%; in experiment [2], 16.4%; in experiment [3], 63.6%; in [4], 96.9%; in experiment [5] it was 78.8%; in experiment [6] it was 77.3%. The growth in experiment [7] is 67.9%; in experiment [8], 72.6%; in experiment [9], 28.7%; in experiment [10], 29.3%; in experiment [11], 58.4%; in experiment [12], 65.6%. Also, the growth in experiment [13] is 87.5%; in experiment [14], 78.1%; in experiment [15], 40.2%; in experiment [16] it was 5.14% (active); in experiment [17], 48.8%; in experiment [18], 55.7%. Further, the growth in experiment [19] is 106%.
For `O=C(Nc1cccc([N+](=O)[O-])c1)NN1CCCCCC1`, the growth was 94.7% in experiment [1]; 84.1% in [2]; 77.7% in [3]; 113% in experiment [4]; 98.1% in experiment [5]; 94% in [6]. The growth is 86.9% in [7]; 105% in experiment [8]; 110% in experiment [9]; 90.4% in experiment [10]; 107% in experiment [11]; 105% in experiment [12]. The growth in experiment [13] was 95.6%; in [14], 87.2%; in experiment [15], 83.1%; in [16] it was 96%; in [17] it was 76.2%; in [18], 97.2%. In addition, the growth in [19] is 112%.
As for `Nc1ccc2c(c1)Cc1cc(N)c(Cl)cc1-2`, the growth in experiment [1] is 119%; in [2], 104%; in experiment [3], 88.4%; in experiment [4], 110%; in [5] it was 113%; in [6], 99.1%. Besides, the growth in experiment [7] was 95.9%; in experiment [8] it was 94.5%; in experiment [9], 107%; in experiment [10], 100%; in [11], 101%; in [12], 86.7%. In addition, the growth was 92.9% in experiment [13]; 93.2% in experiment [14]; 95.7% in experiment [15]; 93.9% in experiment [16]; 83.9% in [17]; 104% in experiment [18]. In addition, the growth in [19] was 103%.
